Reference: PubChem BioAssay (NCATS)
Values without a mark were called inactive. Inconclusive results are not listed. Entries that show only a call come without a potency. Activity calls are given as the source filed them. Calls come from the whole dose curve; as a rule, active = well fitted inhibition curve with a large enough effect; inconclusive = small, poorly fitted or top-dose-only effect; inactive = no such curve, though single readings can be large or run the other way.

Columns and labels:
[1] = biological target: Single-stranded DNA cytosine deaminase (Homo sapiens) (UniProt Q9GZX7); experiment: Validation qHTS assay for inhibitors of Activation Induced Cytidine Deaminase (AID): AID signal (AID 1347429)
Sequence of Single-stranded DNA cytosine deaminase (Homo sapiens) (Q9GZX7 whole entry, looked up): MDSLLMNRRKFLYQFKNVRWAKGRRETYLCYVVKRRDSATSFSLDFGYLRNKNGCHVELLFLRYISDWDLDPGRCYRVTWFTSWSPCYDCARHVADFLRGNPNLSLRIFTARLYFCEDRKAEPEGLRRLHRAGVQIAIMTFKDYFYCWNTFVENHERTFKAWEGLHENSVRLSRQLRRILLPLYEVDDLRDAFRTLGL
Procedure, shortened: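 Steps: dispense AID with UDG; pin-transfer compound up to 114 uM final; add DJC20/DJC23 substrate and hold 4 hr at room temperature; add NaOH, hold 30 min; read FRET signal (540/590 nm).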

[2] = Primary qHTS for inhibitors of La Crosse Virus (LACV) - induced cell death in SH-SY5Y cells (AID 1508616);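 note: top concentration of the series differs between compounds; higher means more rescue of cells from virus-induced death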
Procedure, shortened: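 SH-SY5Y, 6000 cells/well; cpd via pin tool in DMSO; LACV 0.01 MOI; 6 d 37C 5% CO2; ATPLite, 5 min RT; luminescence normalized to ±virus DMSO controls.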

[3] = Primary qHTS for small molecule stabilizers of the endoplasmic reticulum resident proteome: Secreted ER Calcium Modulated Protein (SERCaMP) assay (AID 1508630)
Procedure, shortened: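 The SH-SY5Y reporter protocol was run at 3 concentrations up to 38.3 uM (primary) or 11 concentrations (follow-up): 16 h compound, 100 nM thapsigargin for 4 h, then extracellular luciferase luminescence.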

Papain (Carica papaya) = Papain (Carica papaya) (UniProt P00784); experiment: Primary qHTS assay for inhibitors of the protease papain (AID 1645873);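 note: papain turnover of Z-FR-AMC read as the AMC fluorescence gain over 10 min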; note: potency is the fitted concentration of half-maximal effect
Sequence of Papain (Carica papaya) (P00784 whole entry, looked up): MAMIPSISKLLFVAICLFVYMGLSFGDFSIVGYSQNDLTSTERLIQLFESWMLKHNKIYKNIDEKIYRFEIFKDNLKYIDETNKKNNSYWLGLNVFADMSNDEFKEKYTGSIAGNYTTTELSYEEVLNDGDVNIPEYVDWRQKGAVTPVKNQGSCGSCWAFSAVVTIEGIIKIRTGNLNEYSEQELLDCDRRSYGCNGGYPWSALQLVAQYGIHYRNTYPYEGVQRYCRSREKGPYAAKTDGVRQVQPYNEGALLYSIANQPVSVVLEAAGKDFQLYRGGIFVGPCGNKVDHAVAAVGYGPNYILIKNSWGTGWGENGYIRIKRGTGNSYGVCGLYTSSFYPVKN

Compound | Potency [1] | Potency [2] | Potency [3] | Potency (Papain (Carica papaya))
COC(=O)C(N)Cc1ccc(Cl)cc1 (stereo not drawn) | inactive | inactive | inactive | inactive
Cn1cc(C(=O)OCC2CCN(CCNS(C)(=O)=O)CC2)c2ccccc21 | inactive | inactive | inactive | inactive
O=c1[nH]c(=O)c2nc3ccccc3nc2[nH]1 | inactive | inactive | – | inactive
O=C1Nc2ccc(I)cc2/C1=C/c1cc(Br)c(O)c(Br)c1 | inactive | inactive | inactive | inactive
O=[N+]([O-])c1cccc2c(Br)[nH]nc12 | inactive | inactive | inactive | inactive
c1ccc2c(c1)CC(N1CCN(c3cccc4c3OCCO4)CC1)C2 | inactive | inactive | inactive | inactive
N#C/C(=C\c1ccc(O)c(O)c1)C(=O)NCCc1ccccc1 | inactive | inactive | – | inactive
Cc1ccc([N+](=O)[O-])cc1S(=O)(=O)N(C)C | inactive | inactive | inactive | inactive
CNCCc1cnc(CCC(c2ccccc2)c2ccccc2)[nH]1 | inactive | inactive | inactive | inactive
N[C@H](C(=O)O)[C@H]1C[C@@H]1C(=O)O | inactive | inactive | inactive | inactive
C=CCn1c(=O)c2c(nc(-c3ccc(S(=O)(=O)O)cc3)n2C)n(C)c1=O | inactive | inactive | inactive | 25.1 µM (active)
C#CC(N)CCC(=O)O (stereo not drawn) | inactive | inactive | – | inactive
Oc1cc2c(cc1O)C(c1ccccc1)CNCC2 (stereo not drawn) | inactive | inactive | inactive | inactive
C[C@H](O)C(=O)C1=Nc2c(nc(N)[nH]c2=O)NC1 | inactive | inactive | inactive | 28.2 µM (active)
COc1cc(CNC(=O)CCCCCCC(C)C)ccc1O | inactive | inactive | inactive | inactive
NC1(C(=O)O)CCc2cc(C(=O)O)ccc21 (stereo not drawn) | inactive | inactive | – | inactive
COc1ccccc1N1CCN(CCCCN2C(=O)c3ccccc3C2=O)CC1 | inactive | inactive | inactive | inactive
CN1CCC2(CCN3CCc4c(oc5ccccc45)C3C2)N(C)C1=O (stereo not drawn) | inactive | inactive | – | inactive

Compound | Potency [1] | Potency [2] | Potency [3] | Potency (Papain (Carica papaya))
CC(N)(C(=O)O)c1ccc(C(=O)O)cc1 (stereo not drawn) | inactive | inactive | inactive | inactive
C[C@@]1(C2CCCC2)Cc2cc(OCC(=O)O)c(Cl)c(Cl)c2C1=O | inactive | inactive | inactive | inactive
c1ccc(C(NCc2cccnc2)(c2ccccc2)c2ccccc2)cc1 | inactive | inactive | inactive | inactive
NC(=O)c1cc[n+](CC2=C(C(=O)O)N3C(=O)[C@@H](NC(=O)[C@@H](c4ccccc4)S(=O)(=O)[O-])[C@H]3SC2)cc1 | inactive | inactive | inactive | inactive
Cc1nc2c(OCc3ccccc3)cccn2c1CC#N | inactive | inactive | inactive | inactive
O=C(O)/C=C/c1ccc(O)c(O)c1 | inactive | inactive | inactive | inactive
Cn1c(=O)[nH]c2ncn(C)c2c1=O | inactive | inactive | inactive | inactive
c1ccc2nc(C3=NCCN3)ccc2c1 | inactive | inactive | – | inactive
C[C@H](NC(=O)/C(C#N)=C/c1ccc(O)c(O)c1)c1ccccc1 | inactive | inactive | – | inactive
COc1ccc2c(c1)c(CC(=O)O)c(C)n2Cc1ccc(Cl)cc1 | inactive | inactive | inactive | inactive
CC(C)NCC(O)COc1ccc(CC(N)=O)cc1 (stereo not drawn) | inactive | inactive | – | inactive
C=C1C(=O)O[C@@H]2[C@H]3O[C@]3(C)CCC=C(C)CC[C@@H]12 | inactive | inactive | inactive | inactive
CCCCCCCCCCC(C)(C)C(=O)Nc1c(OC)cc(OC)cc1OC | inactive | inactive | – | inactive
CC1=C(C(=O)O)N2C(=O)[C@@H](NC(=O)C(N)C3=CCC=CC3)[C@H]2SC1 (stereo partly drawn) | inactive | inactive | – | inactive
Cc1cccc(C)c1OCC(N)C(C)C (stereo not drawn) | inactive | inactive | inactive | inactive
NC(N)=[N+]1CCc2ccccc2C1 | inactive | inactive | inactive | inactive
COc1cc(N)c(Cl)cc1C(=O)OCCN1CCCCC1 | inactive | inactive | – | inactive
N[C@@H](CCC(=O)N[C@H](CSN=O)C(=O)NCC(=O)O)C(=O)O | inactive | inactive | inactive | inactive
